# Data taken from PubChem BioAssay.
# What was measured:
# [1] = target: Tumor necrosis factor receptor superfamily member 10B (Homo sapiens) (UniProt O14763); assay: caspase-8 TRAIL sensitization, hit retest, confirmation, cell-based, NB7+caspase-8, with/without TRAIL, luminescence panel (AID 651596); settings: NB7 neuroblastoma + caspase-8, TRAIL sensitization, luminescence viability, with TRAIL, mean of runs, at 10 µM, stronger effect = higher value
# [2] = as above; settings: NB7 neuroblastoma + caspase-8, without TRAIL, luminescence viability, without TRAIL, mean of runs, at 10 µM
# Chain of Tumor necrosis factor receptor superfamily member 10B (Homo sapiens) (O14763 whole entry, looked up): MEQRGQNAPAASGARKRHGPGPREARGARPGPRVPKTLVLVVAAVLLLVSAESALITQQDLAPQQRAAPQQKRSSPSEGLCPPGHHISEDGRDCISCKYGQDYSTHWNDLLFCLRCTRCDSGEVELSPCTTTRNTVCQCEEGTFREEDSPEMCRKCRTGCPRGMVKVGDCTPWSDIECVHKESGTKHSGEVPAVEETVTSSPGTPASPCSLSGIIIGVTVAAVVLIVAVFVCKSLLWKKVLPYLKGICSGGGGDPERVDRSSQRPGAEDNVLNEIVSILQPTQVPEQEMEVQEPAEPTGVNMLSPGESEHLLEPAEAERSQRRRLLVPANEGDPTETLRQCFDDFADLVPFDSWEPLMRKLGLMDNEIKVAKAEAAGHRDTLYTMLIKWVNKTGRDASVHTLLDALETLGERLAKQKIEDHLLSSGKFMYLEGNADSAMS
Compound,activity [1] [%],activity [2] [%]
COC(=O)c1cc(OCC(=O)Nc2ccc3c(c2)CCC3)cc(C(=O)OC)c1,-14.7,-57.5
Cc1onc(C(=O)N2CCN(C(c3ccccc3)c3ccccc3)CC2)c1[N+](=O)[O-],99.8,97
O=C(Nc1nc(=O)c2ccccc2s1)c1ccc(F)cc1,64.8,72.2
CC(C)c1ccc(-n2c(-c3ccccc3)c[n+]3c2CCc2ccccc2-3)cc1,77,75.5
CC1CCCN(c2ncnc3c2cnn3-c2ccccc2)C1 (configuration not stated),86.1,85.1
N#Cc1ccc(NC(=O)Nc2ccc(Cl)cc2)cc1,81,65.3
O=C(CC1CCCC1)Nc1nc2ccccc2[nH]1,49.7,62.4
Cc1ccc2nc(-c3ccccn3)oc2c1,75.3,64.1
Cc1ccc(N(NC(=O)C(O)(c2ccccc2)c2ccccc2)C(=O)CCl)cc1,98.5,97.6
N#CCCCC#Cc1ccc2c(c1)COc1c3ccccc3nn1-2,78.1,75.6
O=C(Nc1ccc2[nH]ccc2c1)c1ccc(F)cc1,89.7,87
COC(=O)c1c(NC(=O)c2nc3ccccc3s2)sc2c1CC(C)(C)NC2(C)C,87.8,98.3
Clc1ccc(-n2ncc3c(N4CCCC4)ncnc32)cc1,66.2,53.2
Cc1cccc(NC(=O)c2cc3ccccc3c(=O)o2)n1,60.3,68.3
CC(C)(C)OC(=O)NCc1ccc(CNC(=O)c2[nH]cnc2C(=O)Nc2ccccc2F)cc1,43.6,34.9
Cc1ccccc1-c1nnc(SCC(=O)Nc2cccnc2Cl)o1,68.8,61
O=c1/c(=C/c2ccccn2)sc2nc3ccccc3n12,60,14.9
O=c1c2sc(-c3ccccc3)cc2nc2n1CCC2,46.9,50
Clc1ccc(OCc2nn3c(C4CCCCC4)nnc3s2)cc1,49.8,71.2
CC1(C)CC(=O)C=C(c2ccc(-c3ccc4[nH]ccc4c3)cc2)C1=O,67.8,64.4
Cc1noc(N)c1C(=O)Nc1ccc(C(C)(C)C)cc1,46.1,48.9
COC(=O)[C@@H]1Cc2c([nH]c3ccccc23)C(C)(C)N1C(=O)CCl,99,98
COc1ccc(-c2cc(C(=O)N3CCCC3)no2)cc1,64.9,59.8
NC(=O)c1ccsc1NC(=O)c1ccc(N2CCCC2=O)cc1,87.3,85.7
Cc1cccc2sc(NNC(=O)c3cc(-c4cccs4)nc4ccccc34)nc12,25.2,26.2
CCOC(=O)c1cnc2c(Cl)c(Cl)ccc2c1N1CCN(C)CC1,39.3,43
